Compound activity deposited in PubChem BioAssay by National Center for Advancing Translational Sciences (NCATS).
Shown are actives, neighbours in structure and some others; about 5.7% of the full set was active somewhere.
BAZ2B block: inhibitors of human BAZ2B bromodomain; Q9UIF8; AlphaScreen BAZ2B-H3K14Ac peptide displacement; Potency, µM (titrated, usually from 114 µM), inactives show at the top dose activity change, negative = inhibition, hits mostly inhibitors; 360,000 compounds, 4.4% hits; AID 504333; note: potency is the fitted concentration of half-maximal effect; % is set by controls: 0 for no effect and ±100 for the full control effect; nearly all actives have a fitted effect of over 60% in size
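BAZ2B (50 nM) with biotin-H3(5-23)K14Ac peptide (50 nM) in PBS pH 7.4, 0.01% Tween-20, preformed 30 min, then compound 30 min at room temperature; top concentration 110uM. AlphaScreen streptavidin donor/nickel chelate acceptor beads (10 ug/mL final), 20 min dark, signal read.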
L3MBTL1 block: L3MBTL1 (human) inhibition; Potency, µM (doses to about 57.1 µM), for the others: top-dose activity, negative = inhibition, hits mostly inhibitors; 230,000 compounds, 0.66% hits; AlphaScreen L3MBTL1–H3K9me1 peptide binding; Q9Y468; note: potency is the fitted concentration of half-maximal effect; % is set by controls: 0 for no effect and ±100 for the full control effect; nearly all actives have a fitted effect of over 60% in size
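L3MBTL1 50 nM + b-AHA-H3(1-15)K9me1 75 nM, 30 min RT; compound added, 30 min RT; streptavidin donor/Ni-chelate acceptor beads 10 ug/mL each final, 30 min RT dark; AlphaScreen read.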
KDM4E inh: inhibitors of human JMJD2E histone demethylase | B2RXH2 | JMJD2E catalytic domain, FDH-coupled NADH fluorescence (FDH is formaldehyde dehydrogenase) | Potency, µM (top dose mostly 57.1 µM), for the others: top-dose activity change, negative = inhibition, most hits filed as inhibitors | 230,000 compounds, 1.6% hits | AID 2147; active = well fitted inhibition curve with a large enough effect, not every such curve was filed as active; inconclusive = small, poorly fitted or top-dose-only effect, or another doubt; inactive = no such curve, though single readings can be large or run the other way;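 note: potency is the fitted concentration of half-maximal effect; 0% = wells with enzyme and -100% = buffer wells without enzyme; nearly all actives have a fitted effect of over 50% in size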
PI5P4Ka inh: inhibitors of human PI5P4K alpha; P48426; PI5P4Kalpha enzyme, ADP-Glo luminescence, 60 min; stronger effect = lower value; 330,000 compounds, 1.2% hits; max response, %; AID 652105; active = max response of -50% or lower; inconclusive = between -30% and -50%; inactive = -30% or higher; note: value at the top dose of about 77 µM; % is set by controls: 0 for no effect and ±100 for the full control effect
Target sequence (P48426 whole entry, looked up): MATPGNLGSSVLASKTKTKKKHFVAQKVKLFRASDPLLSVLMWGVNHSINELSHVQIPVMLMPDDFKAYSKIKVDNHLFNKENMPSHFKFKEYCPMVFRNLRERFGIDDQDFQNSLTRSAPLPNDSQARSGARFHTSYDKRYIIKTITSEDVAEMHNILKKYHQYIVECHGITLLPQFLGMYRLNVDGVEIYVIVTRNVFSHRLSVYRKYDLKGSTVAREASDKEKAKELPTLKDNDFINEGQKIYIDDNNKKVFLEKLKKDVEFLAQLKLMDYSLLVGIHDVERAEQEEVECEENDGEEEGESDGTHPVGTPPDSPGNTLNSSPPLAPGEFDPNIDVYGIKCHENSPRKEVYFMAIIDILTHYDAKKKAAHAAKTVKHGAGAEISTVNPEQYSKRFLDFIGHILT
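Reactions run in 0.038 M HEPES pH 7.4, 0.28 mM EGTA, 0.1% CHAPS and 5% DMSO, with PI5P4Kalpha, substrate, compound and 5 microM ATP final, one hour at room temperature. Readout is ADP-Glo luminescence.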
JMJD2A Tudor inh: inhibitors of human JMJD2A Tudor domain | Potency, µM (top dose mostly 114 µM), for the others: at the highest dose activity change, negative = inhibition, usual class: inhibitors | 390,000 compounds, 4.4% hits | AID 504339 | AlphaScreen JMJD2A-Tudor / H3K4me3 peptide binding | O75164; note: potency is the fitted concentration of half-maximal effect; % is set by controls: 0 for no effect and ±100 for the full control effect; nearly all actives have a fitted effect of over 50% in size
HP1b binding inh: blocks HP1-beta chromodomain binding to methylated histone tails. P83916. AlphaScreen HP1-beta / biotin-H3K9me3 peptide binding. Potency, µM (top dose mostly 114 µM), inactives show at the top dose activity change, negative = inhibition, usual class: inhibitors. 390,000 compounds, 0.56% hits; note: potency is the fitted concentration of half-maximal effect; nearly all actives have a fitted effect of over 70% in size
Target sequence (P83916 whole entry, looked up): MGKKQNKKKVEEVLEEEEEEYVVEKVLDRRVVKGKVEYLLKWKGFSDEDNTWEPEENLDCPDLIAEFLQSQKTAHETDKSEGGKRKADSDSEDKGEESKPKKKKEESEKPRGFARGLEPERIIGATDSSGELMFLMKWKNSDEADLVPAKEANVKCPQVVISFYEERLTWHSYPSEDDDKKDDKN
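HP1-beta protein (50 nM final) preincubated 30 min at room temperature with biotinylated H3(1-18)K9me3 peptide (50 nM) in PBS pH 7.4, 0.01% Tween-20, then compound added for 30 min. AlphaScreen streptavidin donor/nickel chelate acceptor beads (10 ug/mL final), 30 min dark, luminescence read.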
* = called active by the depositor; ? = inconclusive; nt = no result given; [ ] = dose if it differs, or a comment. Unless noted, calls come from the whole dose curve; as a rule, active = well fitted inhibition curve with a large enough effect; inconclusive = small, poorly fitted or top-dose-only effect; inactive = no such curve, though single readings can be large or run the other way.

SMILES	BAZ2B block	L3MBTL1 block	KDM4E inh	PI5P4Ka inh	JMJD2A Tudor inh	HP1b binding inh
CCc1ccc(OCCCCN(C)Cc2ccccc2)cc1	?	4%	nt	9	14µM*	?
COc1ccc(C2Nc3ccccc3C(=O)N2Cc2ccccc2)cc1COc1ccc(F)cc1 (stereo unspecified)	nt	nt	nt	nt	-11%	nt
CCOCCn1ccc2c(OCC(=O)Nc3cccc([N+](=O)[O-])c3)cccc2c1=O	0%	nt	nt	nt	-10%	60%
Cc1ccc(-c2nc3cnccn3c2Nc2ccc3c(c2)OCO3)o1	50µM*	-8%	-11%	-1	?	-17%
O=C(CSc1nc(-c2ccccc2)nn1C(=O)c1ccccc1)Nc1cccc([N+](=O)[O-])c1	56µM*	-4%	-6%	nt	?	-1%
Cn1c(=O)c2[nH]c(=O)[nH]c2n(C)c1=O	nt	nt	nt	?	-5%	18%
CC1CCc2c(sc3nnn(CCCCOc4ccc(Cl)cc4)c(=O)c23)C1 (stereo unspecified)	-24%	nt	nt	nt	?	74%
O=C(N/N=C/c1ccccn1)c1ccncc1	16µM*	nt	nt	2	?	29%
Cc1ccc2[nH]c(C)c(CCNC(=O)c3c(N)no[n+]3[O-])c2c1	?	nt	-7%	1	50µM*	71µM*
Clc1ccccc1N1CCN(Cc2nnc(-c3ccccc3)o2)CC1	-1%	nt	nt	nt	-14%	20%
O=c1c2[nH]c3ccc(Cl)cc3c2ncn1CCN1CCCCC1	-8%	4%	-22%	4	-12%	30%
O=C1C(Cl)=C(Nc2ccccc2O)C(=O)N1CCc1ccccc1	32µM*	-15%	-2%	-9	50µM*	?
CCn1c(C)c(C)c2cc(C(=O)N3CCc4ccccc4C3)ccc21	22µM*	nt	nt	1	40µM*	?
CC1=CC(C)(C)N2C(=O)C3(NCCc4c3[nH]c3ccccc43)c3cc(C)cc1c32 (stereo unspecified)	56µM*	nt	6%	3	-16%[11.4 µM]	-2%
CCCCCNC(=O)c1ccc2c(=O)[nH]c3c(C(=O)NCC4CCCO4)sc(=S)n3c2c1 (stereo unspecified)	-39%	nt	-7%	-26	-33%[57.1 µM]	?
CCOC(=O)C1=C(CN2CCCCC2)NC(=O)NC1c1ccc(OC)cc1 (stereo unspecified)	-10%	nt	nt	nt	-5%	2%
CCOc1ccc(-n2c(SCc3ccc([N+](=O)[O-])cc3)nnc2-c2ccccc2)cc1	-30%	-3%	-1%	0	56µM*	0%
CC(=O)c1ccc(NC(=O)COc2ccccc2-c2nc(-c3ccc(C)cc3)no2)cc1	-12%	nt	nt	nt	-15%	27%
CC[n+]1ccc(C[n+]2ccccc2)c2ccccc21	10µM*	?	?	-53*	?	79µM*
c1ccc(-n2cccc2CNC2CCCCC2)cc1	?	-9%	?	nt	3.5µM*	?
COC(=O)CCC(=O)OC1(C)C(=O)C2=CN(C3CC3)C(c3ccc(OC)cc3)=CC2=C(Br)C1=O (stereo unspecified)	nt	nt	?	-3	?	-15%
O=C(Nc1cccc([N+](=O)[O-])c1)c1cc2ccccc2cc1O	50µM*	?	-6%	-19	-7%[11.4 µM]	36%
Cc1ccc(-c2csc(Nc3ccc(C(=O)O)cc3)[n+]2Cc2ccccc2)cc1	-38%	-2%	4%	0	40µM*	-26%
CC1(C)CC(=O)C2=C(C1)NC1=C(C(=O)c3ccccc31)C2c1ccc(O)cc1 (stereo unspecified)	40µM*	-11%	0%	0	-29%[57.1 µM]	7%
Brc1ccc(C2Nc3cccc4cccc(c34)N2)cc1	nt	nt	nt	-2	?	?
SMILES	BAZ2B block	L3MBTL1 block	KDM4E inh	PI5P4Ka inh	JMJD2A Tudor inh	HP1b binding inh
CCN(CCCNC(=O)CN1N=C(c2ccccc2)CCC1=O)c1ccccc1	-39%	nt	nt	nt	?	5%
Cc1nn(-c2ccccn2)c2c1C(c1ccsc1)C1=C(CCCC1=O)N2 (stereo unspecified)	-36%	nt	?	-7	-24%	16%
CN1CCCN(C(=O)CNC(=O)c2ccccc2Br)CC1	nt	7%	nt	-8	-9%	29%
COc1ccc(C2=CC3=CC(=O)C(C)(O)C(=O)C3=CO2)cc1 (stereo unspecified)	nt	nt	-7%	nt	nt	nt
O=C(NN=C1CCCC1)c1cccc(O)c1	-13%	nt	nt	0	-16%	11%
O=C1C2C3C=CC(CC3)C2C(=O)N1/N=C/c1ccc(O)c(O)c1 (stereo unspecified)	?	-7%	16µM*	?	-23%	?
N#C/C(=C/c1ccc(N2CCCCCC2)o1)c1ccc(Cl)cc1	45µM*	nt	-28%	nt	40µM*	-35%
COc1ccc(/C=C2/C(=O)N(c3ccccc3)N=C2C)cc1OC	-12%	?	nt	-1	-30%	4%
CC(/C=C1\SC(=S)N(CCC(=O)Nc2cccc(C(=O)O)c2)C1=O)=C\c1ccccc1	56µM*	nt	nt	-77*	?	71µM*
O=[N+]([O-])c1cccnc1N1CCN(Cc2ccc3c(c2)OCO3)CC1	6%[0.457 µM]	?	nt	-5	?	?
O=C(CN1CCN(c2ccc(O)cc2)CC1)N(C1CC1)C1CCS(=O)(=O)C1 (stereo unspecified)	6%	7%	nt	-6	79µM*	?
CCCCOc1ccc(/C=C/C(=O)N(CC)CC(=O)Nc2ccc3c(c2)OCCO3)cc1OC	-39%	-4%	nt	0	?	-15%
CCCCN(Cc1ccc(C(=O)N[C@H](C(=O)O)C(C)C)cc1)C(=O)C(c1ccccc1)c1ccccc1	nt	nt	nt	-9	89µM*	-21%
COc1ccc(CN2CCN(c3ccccc3OC)CC2)cc1OC	50µM*	0%	nt	0	22µM*	?
Cc1ccsc1/C=N/NC(=O)c1ccc2ccccc2c1	-13%	nt	nt	-7	-5%	43%
COc1cccc(C(=O)NCc2n[nH]c(=S)n2-c2cccc(C)c2)c1	-21%	6%	-5%	nt	18µM*	29%
COc1ccccc1C(=O)OCc1cc(=O)n2nc(C3CCCCC3)sc2n1	2%	nt	nt	nt	-33%	144%
CCc1c(C)c2ccc(O)c(CN3CCN(c4ccc(F)cc4)CC3)c2oc1=O	5%	nt	nt	nt	-2%	37%
O=C(Cn1cnc([N+](=O)[O-])n1)N/N=C/c1cc(Cl)ccc1O	28µM*	18µM*	22µM*	0	32µM*	19%
CCOC(=O)c1nn2c(C(F)(F)F)cc(-c3ccc(C)cc3)nc2c1Cl	7%	nt	nt	nt	-14%	39%
O=C(NNC(=O)c1ccc(F)cc1)C(=O)N1CCCCC1	8%	-5%	3%	0	25µM*	10%
